The results in this text go back to patent US20060069055, “Delivery of polynucleotides” (published 2006).

This assay deals with NF-kB p50/p50 homodimer (Homo sapiens, UniProt P19838 P19838:1-433). The assay is described as follows: EMSA. The settings on record: protein: extract; tags: nuclear extract of LPS-stimulated THP-1 cells; chain copies: 2 stated; dsDNA, one strand shown. The text has this: The EMSA assay was employed to characterize oligonucleotide decoys for the NF-κB transcription factor. […] Using the above modified oligonucleotides to compete for binding for the above-mentioned NF-κB family members, it was possible to compare the binding affinity of these oligonucleotides against the high affinity radiolabeled probe and each other. This assay has also enabled the design of a decoy which selectively binds particular members of the NF-κB family. By using increasing concentrations of various oligonucleotides, it was observed that, by deleting or changing targeted residues in the binding site, it was possible to specifically decrease the binding of the decoy molecule to p50/p50 homodimers, while retaining the affinity for p65/p50 and cRel/p50 heterodimers.
Chain of NF-kB p50/p50 homodimer (P19838 1-433, one chain of several): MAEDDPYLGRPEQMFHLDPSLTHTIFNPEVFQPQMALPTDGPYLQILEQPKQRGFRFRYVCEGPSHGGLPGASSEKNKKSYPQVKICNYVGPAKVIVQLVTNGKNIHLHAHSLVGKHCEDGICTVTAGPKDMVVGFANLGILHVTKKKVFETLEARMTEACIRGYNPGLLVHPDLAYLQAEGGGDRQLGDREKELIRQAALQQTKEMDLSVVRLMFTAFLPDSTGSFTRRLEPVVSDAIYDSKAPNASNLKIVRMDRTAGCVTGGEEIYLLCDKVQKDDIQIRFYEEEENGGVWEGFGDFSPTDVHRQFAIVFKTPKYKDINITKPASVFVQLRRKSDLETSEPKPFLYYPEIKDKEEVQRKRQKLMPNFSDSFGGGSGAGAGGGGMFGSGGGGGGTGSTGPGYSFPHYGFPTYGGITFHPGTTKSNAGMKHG
The NF-κB gel shift assays (EMSA) were performed as follows. A double-stranded oligonucleotide containing a consensus NF-κB binding site (5′ […].GGC 3′) (SEQ ID NO: 26) was end-labeled with γ³²P-ATP using T4 Polynucleotide Kinase (Promega). One microgram of a nuclear extract prepared from LPS stimulated THP-1 cells (human monocyte cell line) was incubated with 35 fmol of radiolabeled probe in the presence or absence of competing unlabeled NF-κB double-stranded oligonucleotides (dsODN) or scrambled dsODN. The incubations were carried out at room temperature for 30 minutes in a 20 μl reaction volume composed of 10 mM Tris-HCl pH 8, 100 mM KCL, 5mM MgC12, 2mM DTT, 10% Glycerol, 0.1% NP-40, 0.025% BSA and 1 μg Poly-dIdC. The reactions were loaded onto a 6% polyacrylamide gel, subjected to electrophoresis and dried. The dried gels were imaged and quantitated using a Typhoon 8600 Phosphorlmager (Amersham) and ImageQuant software. The identity of the NF-κB proteins contained in complexes bound to the radiolabeled oligonucleotide probe were identified by pre-incubating the reactions for 5 minutes with individual antibodies specific for each member of the NF-κB family prior to the addition of the radiolabeled probe.
A general note: Mobility shift assays separate free from complexed probe on a gel.
Regarding TCGGACTTTCCTC, the IC50 is 97 fold molar excess. The result for TTGAGGACTTTCCAGGCTC reads 85 fold molar excess. The result for AGTTGAGGGATTTCCAGGC reads 69 fold molar excess. The result for TCGGACTTTCCCTC reads 62.5 fold molar excess.

Regarding AGTTGAGGATTTCCCAGGC, the IC50 worked out at 84 fold molar excess.

AGTTGAGGATTTCCAGGC: the IC50 was determined as 82 fold molar excess.
